The results in this text go back to article PMC7862700, “An all-to-all approach to the identification of sequence-specific readers for epigenetic DNA modifications on cytosine”.

What all share (test): DAPPL (digital affinity profiling via proximity ligation, sequencing); 10 mM Tris-HCl pH 7.5, 50 mM NaCl, 1 mM DTT, 4% glycerol, room temperature, 30 min; GST-TFs on glutathione beads, 16-mer random dsDNA library, 0.1% formaldehyde crosslink after washing; high values mean tight binding
The target of one experiment is T1, FEV (Homo sapiens, UniProt Q99581 1-238).
T1 sequence: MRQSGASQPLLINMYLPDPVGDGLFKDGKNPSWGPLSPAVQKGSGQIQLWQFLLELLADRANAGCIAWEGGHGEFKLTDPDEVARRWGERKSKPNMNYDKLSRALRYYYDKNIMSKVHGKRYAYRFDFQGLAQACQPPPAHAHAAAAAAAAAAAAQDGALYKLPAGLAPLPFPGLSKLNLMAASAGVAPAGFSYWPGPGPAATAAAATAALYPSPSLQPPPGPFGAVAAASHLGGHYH
Conditions: protein: recombinant; tags: N-terminal GST; dsDNA, one strand shown. Put shortly:
(§1)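 In yeast, human transcription factors were expressed with a GST fusion, then pulled down on glutathione beads and given DNA barcodes. Pooled with a tag-only sample, they were exposed to 200 nmole of a 16-mer random double-stranded DNA library (Tris/NaCl/DTT/glycerol buffer, room temperature, 30 min), washed, crosslinked with 0.1% formaldehyde, proximity-ligated using BsaI/T4 ligase for 1 h at 37 °C, PCR-amplified and read on an Illumina NextSeq500. Each hexamer's frequency of reads for a factor, divided by the matching frequency for the tag-only sample, gives the binding signal.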

A further experiment has as its target ETV5 (Homo sapiens, UniProt P41161 1-510). Conditions: protein: recombinant; tags: N-terminal GST; dsDNA, one strand shown. An outline of the steps:
as §1

The next experiment deals with HSF1 (Homo sapiens, UniProt Q00613 1-529). Conditions: protein: recombinant; tags: N-terminal GST; chain copies: 3; dsDNA, one strand shown. Put shortly:
as §1

In the next experiment the target is T2, SPIC (Homo sapiens, UniProt Q8N5J4 1-248).
T2 sequence: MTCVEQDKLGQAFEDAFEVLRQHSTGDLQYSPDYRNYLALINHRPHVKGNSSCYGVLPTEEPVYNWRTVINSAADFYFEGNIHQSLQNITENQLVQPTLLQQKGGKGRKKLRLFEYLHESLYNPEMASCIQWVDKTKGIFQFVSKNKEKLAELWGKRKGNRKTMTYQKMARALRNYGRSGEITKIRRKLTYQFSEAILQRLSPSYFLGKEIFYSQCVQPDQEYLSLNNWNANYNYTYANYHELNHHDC
Conditions: protein: recombinant; tags: N-terminal GST; dsDNA, one strand shown. Put shortly: as §1

The next experiment addresses ELF4 (Homo sapiens, UniProt Q99607 1-663). Conditions: protein: recombinant; tags: N-terminal GST; dsDNA, one strand shown. Put shortly:
as §1

Another experiment has as its target T3, ELK4 (Homo sapiens, UniProt P28324-2 1-405).
T3 sequence: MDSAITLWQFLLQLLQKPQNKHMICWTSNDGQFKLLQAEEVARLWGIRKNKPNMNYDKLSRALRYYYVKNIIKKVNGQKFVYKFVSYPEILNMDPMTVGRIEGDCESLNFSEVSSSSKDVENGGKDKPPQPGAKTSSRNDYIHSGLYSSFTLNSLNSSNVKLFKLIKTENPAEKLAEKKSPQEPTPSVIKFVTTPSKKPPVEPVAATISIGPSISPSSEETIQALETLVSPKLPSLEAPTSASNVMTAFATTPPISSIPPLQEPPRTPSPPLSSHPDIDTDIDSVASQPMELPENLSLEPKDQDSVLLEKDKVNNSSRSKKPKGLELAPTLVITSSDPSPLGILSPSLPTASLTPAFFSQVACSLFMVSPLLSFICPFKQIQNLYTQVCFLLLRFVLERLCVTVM
Conditions: protein: recombinant; tags: N-terminal GST; dsDNA, one strand shown. Put shortly:
as §1

The next experiment concerns the target T4, ETV2 (Homo sapiens, UniProt O00321 1-342).
T4 sequence: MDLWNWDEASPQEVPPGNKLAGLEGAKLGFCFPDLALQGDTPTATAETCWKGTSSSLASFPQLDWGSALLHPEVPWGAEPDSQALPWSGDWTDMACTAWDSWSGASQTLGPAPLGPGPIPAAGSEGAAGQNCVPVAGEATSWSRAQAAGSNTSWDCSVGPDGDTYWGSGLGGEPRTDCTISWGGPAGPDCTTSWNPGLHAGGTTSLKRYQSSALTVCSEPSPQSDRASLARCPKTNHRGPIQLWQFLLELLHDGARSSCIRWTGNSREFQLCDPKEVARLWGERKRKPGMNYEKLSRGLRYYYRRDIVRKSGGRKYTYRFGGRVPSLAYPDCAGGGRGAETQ
Conditions: protein: recombinant; tags: N-terminal GST; dsDNA, one strand shown. An outline of the steps: as §1

The next experiment deals with T5, ELF3 (Homo sapiens, UniProt P78545 1-371).
T5 sequence: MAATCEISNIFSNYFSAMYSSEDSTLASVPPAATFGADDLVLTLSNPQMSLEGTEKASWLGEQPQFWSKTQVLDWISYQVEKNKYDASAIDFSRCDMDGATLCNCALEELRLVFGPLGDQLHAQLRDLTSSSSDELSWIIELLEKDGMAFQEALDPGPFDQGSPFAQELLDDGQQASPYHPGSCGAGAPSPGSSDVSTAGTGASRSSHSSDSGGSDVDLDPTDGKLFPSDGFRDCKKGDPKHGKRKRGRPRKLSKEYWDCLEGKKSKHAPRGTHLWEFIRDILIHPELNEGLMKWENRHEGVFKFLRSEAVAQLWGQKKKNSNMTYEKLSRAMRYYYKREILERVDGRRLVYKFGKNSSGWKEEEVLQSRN
Conditions: protein: recombinant; tags: N-terminal GST; dsDNA, one strand shown. An outline of the steps:
as §1

For the next experiment, the target named is CRX (Homo sapiens, UniProt O43186 1-299). Conditions: protein: recombinant; tags: N-terminal GST; dsDNA, one strand shown. Put shortly:
as §1

The target of the next experiment is ETV1 (Homo sapiens, UniProt P50549 1-477). Conditions: protein: recombinant; tags: N-terminal GST; dsDNA, one strand shown. Put shortly:
as §1

A further experiment concerns the target T6, ERF (Homo sapiens, UniProt P50548 1-548).
T6 sequence: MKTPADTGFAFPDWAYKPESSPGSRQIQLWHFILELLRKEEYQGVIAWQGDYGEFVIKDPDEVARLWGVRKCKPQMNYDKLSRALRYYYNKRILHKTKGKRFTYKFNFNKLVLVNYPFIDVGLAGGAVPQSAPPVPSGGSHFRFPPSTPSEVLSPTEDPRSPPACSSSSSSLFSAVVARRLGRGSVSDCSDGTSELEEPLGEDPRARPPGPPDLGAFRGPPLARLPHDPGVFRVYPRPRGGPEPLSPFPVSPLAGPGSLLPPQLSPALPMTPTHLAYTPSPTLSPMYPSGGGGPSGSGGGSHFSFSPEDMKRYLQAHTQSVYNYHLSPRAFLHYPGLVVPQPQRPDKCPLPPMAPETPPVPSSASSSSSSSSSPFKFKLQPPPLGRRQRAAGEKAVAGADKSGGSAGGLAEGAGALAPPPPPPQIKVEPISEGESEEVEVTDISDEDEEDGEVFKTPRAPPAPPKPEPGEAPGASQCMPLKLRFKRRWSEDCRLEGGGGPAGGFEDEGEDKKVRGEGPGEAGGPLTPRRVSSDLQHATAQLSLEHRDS
Conditions: protein: recombinant; tags: N-terminal GST; dsDNA, one strand shown. Put shortly:
as §1

A further experiment has as its target T7, ETV3L (Homo sapiens, UniProt Q6ZN32 1-361).
T7 sequence: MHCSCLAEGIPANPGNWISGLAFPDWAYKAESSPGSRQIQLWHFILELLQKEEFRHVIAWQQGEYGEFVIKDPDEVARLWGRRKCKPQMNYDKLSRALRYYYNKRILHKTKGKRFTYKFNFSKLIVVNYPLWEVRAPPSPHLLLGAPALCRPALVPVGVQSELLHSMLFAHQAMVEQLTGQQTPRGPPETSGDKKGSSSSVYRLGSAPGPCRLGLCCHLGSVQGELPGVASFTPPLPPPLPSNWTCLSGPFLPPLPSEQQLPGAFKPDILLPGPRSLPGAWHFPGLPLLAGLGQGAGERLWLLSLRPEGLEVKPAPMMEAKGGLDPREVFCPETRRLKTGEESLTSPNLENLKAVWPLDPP
Conditions: protein: recombinant; tags: N-terminal GST; dsDNA, one strand shown. Put shortly:
as §1

The next experiment concerns the target T8, ETS2 (Homo sapiens, UniProt P15036 1-469).
T8 sequence: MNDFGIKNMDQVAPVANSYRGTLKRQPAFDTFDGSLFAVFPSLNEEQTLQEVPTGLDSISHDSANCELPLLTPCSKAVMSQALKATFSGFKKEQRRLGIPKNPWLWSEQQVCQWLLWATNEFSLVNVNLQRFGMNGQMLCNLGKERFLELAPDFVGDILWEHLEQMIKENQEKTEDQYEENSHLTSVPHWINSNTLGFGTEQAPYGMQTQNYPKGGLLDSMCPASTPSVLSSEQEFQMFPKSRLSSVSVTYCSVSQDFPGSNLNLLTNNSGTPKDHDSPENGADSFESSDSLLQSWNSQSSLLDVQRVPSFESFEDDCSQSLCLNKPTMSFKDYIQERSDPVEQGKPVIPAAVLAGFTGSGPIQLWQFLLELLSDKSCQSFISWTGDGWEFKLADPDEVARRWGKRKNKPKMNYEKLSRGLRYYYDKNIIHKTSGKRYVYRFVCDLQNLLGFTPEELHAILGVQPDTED
Conditions: protein: recombinant; tags: N-terminal GST; dsDNA, one strand shown. An outline of the steps: as §1

The target in a further experiment is T9, SPDEF (Homo sapiens, UniProt O95238 1-335).
T9 sequence: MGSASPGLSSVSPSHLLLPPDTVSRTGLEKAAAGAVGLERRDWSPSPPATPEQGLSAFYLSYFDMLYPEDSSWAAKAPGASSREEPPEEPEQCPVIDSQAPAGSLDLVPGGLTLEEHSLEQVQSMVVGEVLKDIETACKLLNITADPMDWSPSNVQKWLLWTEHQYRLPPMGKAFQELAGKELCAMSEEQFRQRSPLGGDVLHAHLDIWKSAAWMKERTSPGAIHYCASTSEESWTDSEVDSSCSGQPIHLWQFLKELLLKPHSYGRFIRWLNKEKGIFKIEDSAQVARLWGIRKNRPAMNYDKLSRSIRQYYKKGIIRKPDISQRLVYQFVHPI
Conditions: protein: recombinant; tags: N-terminal GST; dsDNA, one strand shown. An outline of the steps: as §1

A further experiment deals with T10, ETV7 (Homo sapiens, UniProt Q9Y603 1-341).
T10 sequence: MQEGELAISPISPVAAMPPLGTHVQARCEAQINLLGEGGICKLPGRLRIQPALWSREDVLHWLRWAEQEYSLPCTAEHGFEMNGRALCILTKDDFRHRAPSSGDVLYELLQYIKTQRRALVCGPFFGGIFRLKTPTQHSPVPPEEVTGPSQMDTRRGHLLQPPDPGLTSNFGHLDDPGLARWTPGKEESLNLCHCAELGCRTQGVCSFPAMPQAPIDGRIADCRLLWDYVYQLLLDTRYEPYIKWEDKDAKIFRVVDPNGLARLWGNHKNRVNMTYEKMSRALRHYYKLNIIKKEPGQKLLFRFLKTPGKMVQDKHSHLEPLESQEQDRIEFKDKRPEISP
Conditions: protein: recombinant; tags: N-terminal GST; dsDNA, one strand shown. Put shortly:
as §1

In a further experiment the target is T11, ELF5 (Homo sapiens, UniProt Q9UKW6-2 1-255).
T11 sequence: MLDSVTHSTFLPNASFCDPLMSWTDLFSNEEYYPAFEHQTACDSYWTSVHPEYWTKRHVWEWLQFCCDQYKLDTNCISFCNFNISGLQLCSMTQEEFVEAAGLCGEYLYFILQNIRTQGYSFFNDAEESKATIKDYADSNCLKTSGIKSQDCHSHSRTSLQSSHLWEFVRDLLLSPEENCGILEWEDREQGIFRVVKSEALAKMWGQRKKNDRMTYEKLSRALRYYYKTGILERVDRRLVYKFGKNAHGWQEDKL
Conditions: protein: recombinant; tags: N-terminal GST; dsDNA, one strand shown. An outline of the steps:
as §1

The next experiment deals with T12, ETV3 (Homo sapiens, UniProt P41162-2 1-143).
T12 sequence: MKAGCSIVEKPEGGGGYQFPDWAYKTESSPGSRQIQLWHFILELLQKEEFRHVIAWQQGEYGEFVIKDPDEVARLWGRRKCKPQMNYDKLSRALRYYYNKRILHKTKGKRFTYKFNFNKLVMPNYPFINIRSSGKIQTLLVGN
Conditions: protein: recombinant; tags: N-terminal GST; dsDNA, one strand shown. Put shortly:
as §1

The next experiment deals with ETV6 (Homo sapiens, UniProt P41212 1-452). Conditions: protein: recombinant; tags: N-terminal GST; dsDNA, one strand shown. An outline of the steps:
as §1

Chain of CRX (O43186 whole entry): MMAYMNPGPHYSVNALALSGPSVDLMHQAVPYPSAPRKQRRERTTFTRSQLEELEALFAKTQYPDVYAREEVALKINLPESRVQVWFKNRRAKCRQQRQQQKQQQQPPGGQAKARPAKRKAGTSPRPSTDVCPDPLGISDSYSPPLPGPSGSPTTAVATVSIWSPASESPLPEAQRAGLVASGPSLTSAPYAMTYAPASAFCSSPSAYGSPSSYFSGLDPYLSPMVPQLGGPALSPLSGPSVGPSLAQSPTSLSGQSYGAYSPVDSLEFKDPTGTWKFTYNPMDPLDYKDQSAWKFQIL
Chain of ETV5 (P41161 whole entry): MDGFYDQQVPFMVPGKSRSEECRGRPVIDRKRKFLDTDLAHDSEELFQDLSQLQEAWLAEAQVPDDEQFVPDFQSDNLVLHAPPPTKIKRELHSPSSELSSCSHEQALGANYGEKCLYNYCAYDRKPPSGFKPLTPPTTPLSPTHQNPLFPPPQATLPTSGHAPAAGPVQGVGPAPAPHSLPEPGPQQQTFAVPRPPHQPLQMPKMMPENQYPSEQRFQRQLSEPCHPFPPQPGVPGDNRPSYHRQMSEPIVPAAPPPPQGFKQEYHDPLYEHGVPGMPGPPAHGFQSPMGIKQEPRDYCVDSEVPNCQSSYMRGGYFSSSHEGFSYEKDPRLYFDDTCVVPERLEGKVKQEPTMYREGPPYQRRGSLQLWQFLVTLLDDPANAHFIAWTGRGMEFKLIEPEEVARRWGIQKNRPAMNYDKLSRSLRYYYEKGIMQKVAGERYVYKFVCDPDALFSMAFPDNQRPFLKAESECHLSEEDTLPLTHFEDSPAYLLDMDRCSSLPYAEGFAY
Chain of ETV6 (P41212 whole entry): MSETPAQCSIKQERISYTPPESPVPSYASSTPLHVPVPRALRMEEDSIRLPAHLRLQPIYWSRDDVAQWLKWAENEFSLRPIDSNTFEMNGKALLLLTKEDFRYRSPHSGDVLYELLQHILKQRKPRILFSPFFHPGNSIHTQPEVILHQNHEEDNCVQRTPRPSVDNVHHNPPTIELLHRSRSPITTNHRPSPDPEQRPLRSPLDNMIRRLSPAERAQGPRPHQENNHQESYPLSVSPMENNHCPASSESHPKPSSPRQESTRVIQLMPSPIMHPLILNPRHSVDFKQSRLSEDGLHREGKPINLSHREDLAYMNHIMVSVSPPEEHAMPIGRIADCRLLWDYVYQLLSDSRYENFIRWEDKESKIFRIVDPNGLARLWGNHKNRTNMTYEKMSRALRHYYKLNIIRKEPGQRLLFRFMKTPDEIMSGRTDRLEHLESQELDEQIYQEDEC
Chain of HSF1 (Q00613 whole entry): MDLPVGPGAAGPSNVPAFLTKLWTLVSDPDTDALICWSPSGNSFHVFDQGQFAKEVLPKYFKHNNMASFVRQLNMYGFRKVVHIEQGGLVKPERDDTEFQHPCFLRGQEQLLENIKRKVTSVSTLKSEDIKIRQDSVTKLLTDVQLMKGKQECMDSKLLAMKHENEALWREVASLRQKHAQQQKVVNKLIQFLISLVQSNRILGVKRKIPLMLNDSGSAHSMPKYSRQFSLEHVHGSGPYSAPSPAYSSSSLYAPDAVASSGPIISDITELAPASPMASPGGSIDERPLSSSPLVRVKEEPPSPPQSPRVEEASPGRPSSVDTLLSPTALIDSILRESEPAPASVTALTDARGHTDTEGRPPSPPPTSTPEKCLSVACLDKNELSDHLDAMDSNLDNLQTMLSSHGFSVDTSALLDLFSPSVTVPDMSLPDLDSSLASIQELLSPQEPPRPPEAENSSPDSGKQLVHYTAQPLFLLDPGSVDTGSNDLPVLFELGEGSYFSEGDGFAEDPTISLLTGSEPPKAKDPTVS
Chain of ETV1 (P50549 whole entry): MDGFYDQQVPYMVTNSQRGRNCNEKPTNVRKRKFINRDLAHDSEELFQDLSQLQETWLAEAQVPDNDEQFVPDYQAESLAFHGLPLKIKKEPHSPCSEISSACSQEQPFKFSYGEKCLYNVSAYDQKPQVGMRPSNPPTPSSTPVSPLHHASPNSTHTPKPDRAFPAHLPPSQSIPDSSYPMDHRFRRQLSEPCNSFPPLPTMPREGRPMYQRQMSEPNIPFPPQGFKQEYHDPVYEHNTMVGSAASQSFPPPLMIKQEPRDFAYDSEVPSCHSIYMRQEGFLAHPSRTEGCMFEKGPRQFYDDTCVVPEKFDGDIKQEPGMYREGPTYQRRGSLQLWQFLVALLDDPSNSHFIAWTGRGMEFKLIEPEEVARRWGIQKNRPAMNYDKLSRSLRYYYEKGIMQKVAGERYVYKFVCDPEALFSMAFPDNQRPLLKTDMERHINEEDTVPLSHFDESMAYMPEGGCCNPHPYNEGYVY
Chain of ELF4 (Q99607 whole entry): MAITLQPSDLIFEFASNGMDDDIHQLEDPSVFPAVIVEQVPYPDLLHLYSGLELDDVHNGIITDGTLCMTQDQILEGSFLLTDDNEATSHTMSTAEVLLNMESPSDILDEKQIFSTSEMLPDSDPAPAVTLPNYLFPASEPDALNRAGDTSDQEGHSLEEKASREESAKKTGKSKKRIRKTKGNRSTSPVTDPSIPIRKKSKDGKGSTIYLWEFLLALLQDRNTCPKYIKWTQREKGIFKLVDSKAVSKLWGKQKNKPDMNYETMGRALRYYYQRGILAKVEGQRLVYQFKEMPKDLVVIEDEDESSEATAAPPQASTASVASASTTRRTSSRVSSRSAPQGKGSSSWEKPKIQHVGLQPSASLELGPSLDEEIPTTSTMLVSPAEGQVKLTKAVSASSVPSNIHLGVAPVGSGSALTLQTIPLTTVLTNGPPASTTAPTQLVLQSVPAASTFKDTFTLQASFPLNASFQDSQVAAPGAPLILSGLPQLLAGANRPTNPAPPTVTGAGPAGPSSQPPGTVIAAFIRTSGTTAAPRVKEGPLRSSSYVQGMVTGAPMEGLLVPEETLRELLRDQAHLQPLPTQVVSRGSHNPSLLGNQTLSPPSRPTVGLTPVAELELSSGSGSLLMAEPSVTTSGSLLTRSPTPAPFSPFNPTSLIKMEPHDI

With ATGGCC, the binding signal in the experiment with FEV is 1.45 fold enrichment (6-mer frequency, TF over GST control); in the experiment with ETV5, 1.42 fold enrichment (6-mer frequency, TF over GST control); with HSF1 it was 1.23 fold enrichment (6-mer frequency, TF over GST control); in the experiment with SPIC, 1.52 fold enrichment (6-mer frequency, TF over GST control); with ELF4 it was 1.44 fold enrichment (6-mer frequency, TF over GST control); with ELK4, 1.48 fold enrichment (6-mer frequency, TF over GST control). The binding signal was 1.41 fold enrichment (6-mer frequency, TF over GST control) with ETV2; 1.5 fold enrichment (6-mer frequency, TF over GST control) with ELF3; 1.08 fold enrichment (6-mer frequency, TF over GST control) in the experiment with CRX; 1.38 fold enrichment (6-mer frequency, TF over GST control) with ETV1; 1.27 fold enrichment (6-mer frequency, TF over GST control) with ERF; 1.32 fold enrichment (6-mer frequency, TF over GST control) in the experiment with ETV3L. Further, the binding signal is 1.37 fold enrichment (6-mer frequency, TF over GST control) with ETS2; 1.32 fold enrichment (6-mer frequency, TF over GST control) with SPDEF; 1.44 fold enrichment (6-mer frequency, TF over GST control) in the experiment with ETV7; 1.32 fold enrichment (6-mer frequency, TF over GST control) with ELF5; 1.39 fold enrichment (6-mer frequency, TF over GST control) with ETV3; 1.34 fold enrichment (6-mer frequency, TF over GST control) with ETV6.
